PubChem BioAssay (NCI)
Compounds without any hit were thinned out: in the full panel of roughly 79,000, 15% have a hit. The source made the active and inactive calls. Cut-off read from the data, not from the text of the source: active = growth inhibition above about 70%; inactive = the rest.

Assays:
[1] = NCI Yeast Anticancer Drug Screen. Data for the wt1 strain (AID 149);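 note: 0% = growth of vehicle-treated wt1 cultures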; details: S. cerevisiae wt1 strain (SPY 50644) growth inhibition, hits give high values
Procedure, shortened: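 Compounds are added to wt1 yeast cultures. Growth is then measured. Inhibition is expressed relative to vehicle-treated controls.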

[2] = NCI Yeast Anticancer Drug Screen. Data for the rad50EPP+ strain (AID 151);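 note: 0% = growth of vehicle-treated control cultures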; details: S. cerevisiae rad50 mutant strain, hits give high values
Procedure, shortened: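 One strain with a rad50 alteration (rad50EPP+) was compound-treated, its growth then compared to that of vehicle controls.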

[3] = NCI Yeast Anticancer Drug Screen. Data for the mgt1 strain (AID 153); details: S. cerevisiae mgt1 mutant growth inhibition, hits give high values
Procedure, shortened: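 After exposure of the mgt1 yeast mutant to compound, growth was measured and reported as inhibition compared with vehicle controls.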

[4] = NCI Yeast Anticancer Drug Screen. Data for the rad50 strain (AID 155);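 note: 0% = growth of vehicle-only cultures of the same strain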; details: S. cerevisiae rad50 strain growth inhibition, hits give high values
Procedure, shortened: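 Inhibition values express reduced yeast growth in compound-treated cultures relative to vehicle-treated controls.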

[5] = NCI Yeast Anticancer Drug Screen. Data for the mec2-1 strain (AID 157); details: S. cerevisiae mec2-1 strain, hits give high values
Procedure, shortened: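 Test agents were screened against the mec2-1 yeast strain, with defined DNA repair or cell cycle alteration. Growth was scored as inhibition against vehicle-only controls.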

[6] = NCI Yeast Anticancer Drug Screen. Data for the rad14 strain (AID 159);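 note: 0% = growth of vehicle-treated control cultures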; details: S. cerevisiae rad14 strain growth inhibition, hits give high values
Procedure, shortened: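 A mutant yeast strain defective in DNA damage repair is treated with compound; inhibition of its growth is scored against untreated, vehicle-exposed cultures.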

[7] = NCI Yeast Anticancer Drug Screen. Data for the sgs1 mgt1 strain (AID 161);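 note: 0% = growth of cultures given vehicle only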; details: S. cerevisiae sgs1 mgt1 strain, hits give high values
Procedure, shortened: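 Mutant yeast exposed to compound; growth scored against vehicle-only wells.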

[8] = NCI Yeast Anticancer Drug Screen. Data for the CLN2oe strain (AID 163);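 note: 0% = growth of vehicle-only control cultures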; details: S. cerevisiae CLN2oe strain, hits give high values
Procedure, shortened: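 Here, growth inhibition in a cell-cycle-altered yeast strain after compound exposure was quantified against vehicle control growth.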

[9] = NCI Yeast Anticancer Drug Screen. Data for the cln2 rad14 strain (AID 165);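 note: 0% = growth equal to vehicle treated cultures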; details: S. cerevisiae cln2 rad14 strain, hits give high values
Procedure, shortened: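 Growth of compound-exposed yeast (cln2 rad14 genotype) measured and expressed as inhibition relative to vehicle.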

[10] = NCI Yeast Anticancer Drug Screen. Data for the bub3 strain (AID 167); details: S. cerevisiae bub3 mutant strain, hits give high values
Procedure, shortened: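 Steps: expose the mutant yeast strain to compound; grow alongside vehicle-treated cultures; measure growth; express inhibition against the vehicle cultures.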

[11] = NCI Yeast Anticancer Drug Screen. Data for the wt2 strain (AID 169);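 note: 0% = growth of vehicle-treated yeast cultures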; details: S. cerevisiae wt2 strain growth inhibition, hits give high values
Procedure, shortened: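 Genetically defined yeast strains from a DNA-repair/cell-cycle panel were used. Compound-exposed yeast growth was measured, and the inhibition was calculated relative to vehicle treatment.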

[12] = NCI Yeast Anticancer Drug Screen. Data for the sgs1 strain (AID 173);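 note: 0% = growth of vehicle-only control cultures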; details: S. cerevisiae sgs1 mutant, hits give high values
Procedure, shortened: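 Relative growth inhibition, referenced to vehicle, was determined in a yeast strain with a defined alteration affecting DNA damage repair or cell cycle control after compound exposure.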

[13] = NCI Yeast Anticancer Drug Screen. Data for the mlh1 rad18 strain (AID 175); details: S. cerevisiae mlh1 rad18 strain growth inhibition, hits give high values
Procedure, shortened: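 In this whole-cell yeast screen, a strain with altered DNA damage repair is challenged with compound, and its growth is measured against matched vehicle-treated controls.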

[14] = NCI Yeast Anticancer Drug Screen. Data for the rad18 strain (AID 177); details: S. cerevisiae rad18 mutant growth inhibition, hits give high values
Procedure, shortened: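 Screen uses a yeast strain with a defined lesion in DNA damage repair; compound effect is read as loss of growth compared to untreated vehicle cultures.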

[15] = NCI Yeast Anticancer Drug Screen. Data for the mlh1 strain (AID 171);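 note: 0% = growth of vehicle-treated control cultures of the same strain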; details: S. cerevisiae mlh1 strain growth inhibition, hits give high values
Procedure, shortened: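 Here the genetically defined yeast mutant is grown with each compound, and the extent to which its growth falls below that of vehicle-exposed cells is reported.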

[16] = at 5.0 µM (retest, dose inferred, filed as 0.5)
[17] = at 50.0 µM (retest, dose inferred, filed as 5.0)

Measured: growth inhibition

O=C(CCC(=O)c1ccc(O)cc1)Oc1ccc(O)cc1
inactive: [1]; at 1.2 µM -2% | [1]; at 3.7 µM 2% | [1]; at 11.0 µM -2% | [1]; at 33.0 µM -2% | [1]; at 100.0 µM 1% | [2]; at 1.2 µM 5% | [2]; at 3.7 µM 9% | [2]; at 11.0 µM 15% | [2]; at 33.0 µM 17% | [2]; at 100.0 µM 24% | [3]; at 1.2 µM 1% | [3]; at 3.7 µM -1% | [3]; at 11.0 µM 2% | [3]; at 33.0 µM 2% | [3]; at 100.0 µM 3% | [4]; at 1.2 µM 2% | [4]; at 3.7 µM 4% | [4]; [16] -13% | [4]; at 11.0 µM 2% | [4]; at 33.0 µM 6% | [4]; [17] 16% | [4]; at 50.0 µM -2.75% | [4]; at 100.0 µM 11% | [5]; at 1.2 µM -1% | [5]; at 3.7 µM 3% | [5]; [16] -2% | [5]; at 11.0 µM 3% | [5]; at 33.0 µM 7% | [5]; [17] -11% | [5]; at 50.0 µM -22.5% | [5]; at 100.0 µM 5% | [6]; at 1.2 µM -1% | [6]; at 3.7 µM -1% | [6]; at 11.0 µM -1% | [6]; at 33.0 µM 1% | [6]; at 100.0 µM 5% | [7]; [16] -8% | [7]; [17] 10% | [7]; at 50.0 µM 2.2% | [8]; at 1.2 µM 3% | [8]; at 3.7 µM -11% | [8]; at 11.0 µM 5% | [8]; at 33.0 µM 3% | [8]; at 100.0 µM 6% | [9]; [16] -9% | [9]; [17] 40% | [9]; at 50.0 µM 8.3% | [10]; at 1.2 µM 12% | [10]; at 3.7 µM 21% | [10]; [16] 18% | [10]; at 11.0 µM 33% | [10]; at 33.0 µM 40% | [10]; [17] 67% | [10]; at 50.0 µM 29.1% | [10]; at 100.0 µM 47% | [11]; at 1.2 µM -1% | [11]; at 3.7 µM -1% | [11]; at 11.0 µM -2% | [11]; at 33.0 µM 1% | [11]; at 100.0 µM -1% | [12]; at 1.2 µM 1% | [12]; at 3.7 µM 1% | [12]; at 11.0 µM 1% | [12]; at 33.0 µM 4% | [12]; at 100.0 µM 6% | [13]; [16] -18% | [13]; [17] 25% | [13]; at 50.0 µM 1.35% | [14]; at 1.2 µM 1% | [14]; at 3.7 µM -3% | [14]; at 11.0 µM -4% | [14]; at 33.0 µM -4% | [14]; at 100.0 µM -4%

CCCC#CCOC(=O)c1cc([N+](=O)[O-])cc([N+](=O)[O-])c1
active: [1]; at 11.0 µM 99% | [1]; at 33.0 µM 99% | [1]; at 100.0 µM 99% | [2]; at 3.7 µM 92% | [2]; at 11.0 µM 99% | [2]; at 33.0 µM 99% | [2]; at 100.0 µM 99% | [3]; at 3.7 µM 86% | [3]; at 11.0 µM 99% | [3]; at 33.0 µM 99% | [3]; at 100.0 µM 99% | [4]; [16] 88% | [4]; at 11.0 µM 98% | [4]; at 33.0 µM 98% | [4]; [17] 99% | [4]; at 50.0 µM 99.5% | [4]; at 100.0 µM 99% | [5]; [16] 99% | [5]; at 11.0 µM 99% | [5]; at 33.0 µM 99% | [5]; [17] 100% | [5]; at 50.0 µM 99.7% | [5]; at 100.0 µM 99% | [7]; [16] 97% | [7]; [17] 100% | [7]; at 50.0 µM 99.7% | [8]; at 11.0 µM 99% | [8]; at 33.0 µM 99% | [8]; at 100.0 µM 99% | [9]; [17] 99% | [9]; at 50.0 µM 99.5% | [10]; [16] 86% | [10]; at 11.0 µM 98% | [10]; at 33.0 µM 98% | [10]; [17] 99% | [10]; at 50.0 µM 99.8% | [10]; at 100.0 µM 99% | [11]; at 3.7 µM 95% | [11]; at 11.0 µM 97% | [11]; at 33.0 µM 99% | [11]; at 100.0 µM 99% | [15]; at 11.0 µM 99% | [15]; at 33.0 µM 99% | [15]; at 100.0 µM 99% | [12]; at 3.7 µM 97% | [12]; at 11.0 µM 99% | [12]; at 33.0 µM 99% | [12]; at 100.0 µM 99% | [13]; [16] 97% | [13]; [17] 100% | [13]; at 50.0 µM 99.5% | [14]; at 3.7 µM 81% | [14]; at 11.0 µM 99% | [14]; at 33.0 µM 99% | [14]; at 100.0 µM 99%
inactive: [1]; at 1.2 µM -4% | [1]; at 3.7 µM 22% | [2]; at 1.2 µM 22% | [3]; at 1.2 µM -5% | [4]; at 1.2 µM 2% | [4]; at 3.7 µM 67% | [5]; at 1.2 µM -2% | [5]; at 3.7 µM 33% | [8]; at 1.2 µM -2% | [8]; at 3.7 µM 11% | [9]; [16] 23% | [10]; at 1.2 µM -9% | [10]; at 3.7 µM 4% | [11]; at 1.2 µM -5% | [15]; at 1.2 µM 1% | [15]; at 3.7 µM 30% | [12]; at 1.2 µM 4% | [14]; at 1.2 µM 4%
